# Laboratory results from PubChem BioAssay AID686979 (National Center for Advancing Translational Sciences (NCATS), 2013).
# In all, about 420,000 compounds went through this assay and about 50,000 (12%) were called active. Inconclusive results (about 26%) are left out. This is one part of a sample in which actives are shown more often than they occur. Values without a mark were called inactive. The call rests on the fitted dose curve; in most records, active means well fitted inhibition curve with a large enough effect; inconclusive means small, poorly fitted or top-dose-only effect; inactive means flat fitted curve, though single readings scatter.
# Test: qHTS for Inhibitors of human tyrosyl-DNA phosphodiesterase 1 (TDP1): qHTS in cells in presence of CPT; further: nearly all actives have a fitted effect of over 55% in size
# Conditions: chicken DT40 Tdp1-/-;hTDP1 cells + 20 nM CPT, ATP luminescence, 48 h; series mostly up to 46.2 µM; activity change, negative = growth inhibition: at the top concentration
# Outline: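 Chicken DT40 Tdp1-/- cells stably complemented with human TDP1 were seeded at 400 cells/well in medium containing 20 nM camptothecin, exposed to pin-transferred compounds, and grown at 37 °C for at least 48 hr. Viability was read as ATP luminescence.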
# On the % scale 0 is the no-effect control and ±100 the full control effect; potency means the concentration at half of the fitted maximal effect.
SMILES,"activity change, negative = growth inhibition",Potency
COc1ccc2c(c1OC)C(=O)OC2c1c(O)nc(SC)n(-c2ccccc2)c1=O (stereo unspecified),0.164%,–
COc1ccc(NC2CCCN(C(=O)c3ccccc3-c3ncc[nH]3)C2)cc1 (stereo unspecified),-17%,–
Cn1nccc1C(=O)NC1CCCc2c1cnn2-c1ccccc1F (stereo unspecified),–,4.61 µM (active)
Cc1ccc2sc(NNC(=O)c3ccc4c(c3)OCCO4)nc2c1C,-14.2%,–
O=C(NCCc1ccccc1)c1cnc2sc(N3CCCC3)nn2c1=O,–,16.4 µM (active)
COC(=O)Cc1ccc(OCC(=O)Nc2ccc(OC(F)(F)F)cc2)cc1,-0.975%,–
CCNC(=O)CC1C(=O)N(c2ccc(OC)cc2)C(=O)N1CCOC (stereo unspecified),-3.13%,–
C=CC[C@H](CC(=O)N(CCO)Cc1ccccc1)C(=O)N[C@@H](COC(=O)[C@@H](CC=C)Cc1ccc(F)cc1)Cc1ccccc1,–,23.1 µM (active)
CCc1cccc(C)c1N1C(=O)CN(Cc2ccccc2)C1=S,-2.8%,–
COC(=O)C(C)n1cnc2c(nnn2-c2cccc(Cl)c2)c1=O (stereo unspecified),-12.8%,–
O=C(CSc1ncnc2sccc12)NC1CCS(=O)(=O)C1 (stereo unspecified),8.81%,–
COc1ccc(C(=O)Nc2cccc(/C=C(/CCC(=O)O)c3nc4ccccc4s3)c2)cc1,-26.9%,–
CCOC(=O)c1ccccc1CN1C(=O)c2ccccc2S1(=O)=O,0.131%,–
Cc1nc(SCC(=O)N2CCN(c3ccccc3)CC2)[nH]c(=O)c1C,-1.67%,–
Cc1cnc(C(=O)OCC(=O)Nc2ccc(Cl)cc2Cl)cn1,-3.16%,–
O=C(NCc1ccncc1)c1ccc(NS(=O)(=O)c2cccc([N+](=O)[O-])c2)cc1,-13%,–
COc1ccc(C(=O)n2nc(C)c(Br)c2C)cc1OC,-17.2%,–
Cc1nc2ccccc2nc(=O)c1NNc1ccc([N+](=O)[O-])cc1,-28.3%,–
CCN(C(=O)Nc1cccc2ccccc12)c1ccccc1,–,23.1 µM (active)
COc1cc(C2CC(=O)c3cnc(NC(C)=O)nc3C2)cc(OC)c1OC (stereo unspecified),-14.6%,–
CN1CCN(c2ccc(NC(=O)c3ccccc3)cc2)CC1,0.495%,–
Cc1cccc(NC(=O)CSC(N)=O)c1C,–,25.9 µM (active)

SMILES,"activity change, negative = growth inhibition",Potency
CCC(C)C(N=C1NS(=O)(=O)c2ccccc21)C(=O)N1CCC(C)CC1 (stereo unspecified),-14.9%,–
O=C(NC1(C(F)(F)F)NC(=O)N(C2CCCCC2)C1=O)c1ccco1 (stereo unspecified),29.4%,–
CCc1c(C)c2ccc(OC3CCCCC3=O)cc2oc1=O (stereo unspecified),-10.3%,–
COc1ccc2nc(Nc3nc(-c4cc5ccccc5oc4=O)cs3)sc2c1,–,5.8 µM (active)
COc1ccccc1Nc1nnc(SC(C)C(=O)NC2CC2)s1 (stereo unspecified),-28.6%,–
O=C(O)C#Cc1cccc2ccccc12,10.9%,–
Cc1cccc(C2c3c(n(C)c(=O)n(C)c3=O)N=C3c4ccccc4C(=O)C32)c1 (stereo unspecified),–,8.2 µM (active)
CN1CC(O)c2cc(N=NC(N)=O)c(O)cc21 (stereo unspecified),-15.8%,–
CCc1ccc(OC(C)C(=O)Nc2ccc(S(=O)(=O)Nc3cc(C)on3)cc2)cc1 (stereo unspecified),7.74%,–
CC(=O)N1CCC2(CCCN(c3ncccn3)C2)CC1,12.2%,–
O=C(C[C@H]1C/C=C\C[C@@H](NC(=O)OCC2c3ccccc3-c3ccccc32)C(=O)O[C@@H](c2ccccc2)CNC1=O)N[C@H](CO)Cc1ccccc1,–,10.3 µM (active)
Cc1cn(C)c(=O)n(C)c1=O,8.57%,–
Cc1cc(F)ccc1NS(=O)(=O)c1ccc(-n2cccn2)cc1,–,14.6 µM (active)
CC(=O)c1cccc(-c2ccc(CN3C(CC(C)C)C(=O)N(Cc4cn(CC5CCCCC5)nn4)CCS3(=O)=O)cc2)c1 (stereo unspecified),–,20.6 µM (active)
COc1ccccc1-c1n[nH]nc1C1=CC(=O)CC(C)(C)C1,4.17%,–
COc1ccc(NC(=O)c2cc3cc(C)ccc3n2C)cc1,-22.3%,–
O=C1NC(O)CCN1C1CC(O)C(CO)O1 (stereo unspecified),-0.775%,–
O=C(Nc1ccc(Cl)c(C(F)(F)F)c1)C1Cc2c(-c3ccccc3Oc3ccccc3)ccnc2O1 (stereo unspecified),–,18.4 µM (active)
CCN(CC)CCOc1ccc2c(c1)C(=NNC(=O)c1ccccn1)c1cc(OCCN(CC)CC)ccc1-2,–,5.17 µM (active)
CNC(=O)c1ccc(NC(=O)c2cccc(C(F)(F)F)c2)cc1,11.5%,–
Cc1c(CCC(=O)N[C@@H](CC(C)C)C(=O)O)c(=O)oc2c(C)c3oc4c(c3cc12)CCCC4,-3.78%,–
CN(CCc1ccccn1)C(=O)c1ccc(OC2CCN(Cc3ccccn3)CC2)cc1,-2.64%,–

SMILES,"activity change, negative = growth inhibition",Potency
NS(=O)(=O)c1ccc(CNC(=O)c2cccc(Oc3ccccc3)c2)cc1,-12.6%,–
Cn1c2c(c(=O)n(C)c1=O)C(c1cccc(F)c1)C(C#N)=C(N)O2 (stereo unspecified),12.8%,–
O=C(COc1ccc(-c2ccccc2)cc1)NN=C1CCCC1,6.33%,–
Cn1c(-c2ccccc2)c[n+]2c1CCCCC2,5.76%,–
COc1ccc(C/C(C)=N/NC(=O)c2ccncc2)cc1,5.91%,–
CC(C)C(=O)NCC(c1cccs1)S(=O)(=O)c1ccc(F)cc1 (stereo unspecified),-12.7%,–
COc1ccc(NC(=O)N2CCCC(C(=O)Nc3ccccc3OC)C2)cc1 (stereo unspecified),-0.903%,–
CCCn1c2ccccc2c2cnn(CC(=O)NCC3CCN(Cc4ccc(C)cc4)CC3)c(=O)c21,–,20.6 µM (active)
COC(=O)C1=C(C)N(Cc2ccccc2)C(=NCCCOC(C)C)N[C@H]1c1ccccc1,–,6.51 µM (active)
CCCC(=O)n1nc(-c2ccccc2)nc1N,-6.98%,–
Cc1nn(Cc2ccccc2)c(C)c1CNC(=O)c1ccc(F)c(S(=O)(=O)N2CCOCC2)c1,-13.2%,–
COc1ccc(C(=O)NCC2CCCCC2)cc1S(=O)(=O)N1CCCC1,3.05%,–
CCOc1ccc(-c2ccc(SCC(=O)N3CCOCC3)nn2)cc1,-7.39%,–
O=c1cc(COc2cccc(C(F)(F)F)c2)nc2sc3c(n12)CCCC3,-5.15%,–
O=C(Cn1cc(C(=O)C2CC2)c2ccccc21)Nc1ccccc1Cl,-8.18%,–
O=C(NCc1cccnc1)c1ccccc1NC(=O)c1c(F)cccc1F,-10.2%,–
CCC1CCCCN1C(=O)Cn1c(=O)n(CCCCCC(=O)NCc2ccccc2)c(=O)c2sccc21 (stereo unspecified),–,16.4 µM (active)
Nc1nc(O)c(CC(=O)O)s1,-1.16%,–
COC(=O)N(NC(=O)C(O)(C(C)C)C(C)C)c1ccccc1,23.2%,–
COC(=O)c1cn(-c2ccccc2)nc1-c1cccnc1,-18.1%,–
COCCCNC(=S)N(Cc1ccccc1)Cc1ccc(F)cc1,-7.85%,–
O=C(/C=C/c1cccc([N+](=O)[O-])c1)OCC(=O)N1CCOCC1,-14.9%,–

SMILES,"activity change, negative = growth inhibition",Potency
COc1ccccc1N1CCN(CC(=O)NC(=O)NCc2ccco2)CC1,-0.174%,–
CCCc1nc2c([nH]1)C(c1cccnc1)C(C#N)=C(N)O2 (stereo unspecified),-15.7%,–
C/C(=N\NC(=O)COc1ccc(C)cc1[N+](=O)[O-])c1ccc2c(c1)OCCO2,-29.2%,–
CCn1ccnc1CNC(=O)CC1C(=O)NCCN1CCCc1ccccc1 (stereo unspecified),3.97%,–
CC(NC(=O)c1ccc(S(=O)(=O)Nc2ccccc2)cc1)c1ccc(S(N)(=O)=O)cc1 (stereo unspecified),-0.898%,–
O=C(COC(=O)c1ccc(F)cc1)NCC1COc2ccccc2O1 (stereo unspecified),-12.5%,–
Cc1ccnc2nc(C(=O)OCC(=O)N(CC(C)C)CC(C)C)nn12,-0.985%,–
COCC1CCN(C(=O)CCc2nnc(C3(c4ccc(Cl)cc4)CCC3)o2)C1 (stereo unspecified),-18.8%,–
C=CC(=O)c1ccc2ccccc2c1,–,2.91 µM (active)
CN(Cc1ccccc1)C(=O)COC(=O)/C=C/c1ccc2c(c1)OCO2,4.78%,–
CCc1ccc(NC(=O)CN2C(=O)COc3ccc(S(=O)(=O)N4CCCC4)cc32)cc1,-26.2%,–
CC(C)[C@H](NC(=O)N1CC(=O)Nc2ccccc21)C(=O)N[C@@H](Cc1c[nH]c2ccccc12)C(=O)O,8.26%,–
CCOc1ccc(NC(=O)CCC(=O)NNC(=O)NC2CCCCC2)cc1,-25.9%,–
Cc1nn(C)cc1/C=C1\CCC/C(=C\c2cn(C)nc2C)C1=O,–,15.8 µM (active)
CCN1CCN(CC(=O)c2cc(OC)c(OC)c(OC)c2)CC1,-1.2%,–
COc1ccc(/C=N/NC(=O)c2cccc(C(F)(F)F)c2)cc1,0.721%,–
CCCCN1C(=O)C(CC(=O)NCc2cccs2)CC(C(=O)N2CCOCC2)=C1C (stereo unspecified),5.59%,–
Cc1ccc(S(=O)(=O)N2CCCCC2)cc1NC(=O)[C@@H]1CCCN1C(=O)c1cccs1,7.21%,–
Cc1ccnc(Nc2nc3ccccc3s2)n1,-17.4%,–
N#Cc1ccccc1CN1C(=O)S/C(=C/c2cccn2-c2cccc(C(=O)O)c2)C1=O,-7.91%,–
CC(OC(=O)c1ccc(NC(=O)CC#N)cc1)C(=O)Nc1ccc(S(=O)(=O)N2CCCC2)cc1 (stereo unspecified),-20%,–
CN(C(=O)CC1C(=O)NCCN1Cc1ccc2ccccc2c1)C1CCOCC1 (stereo unspecified),5.07%,–

SMILES,"activity change, negative = growth inhibition",Potency
O=C(COc1ccccc1Cl)N1CCCCCCC1,-1.73%,–
CN(c1ccccc1)S(=O)(=O)c1ccc(C(=O)NCCc2ccccc2)cc1,-22%,–
Cc1ccc(S(=O)(=O)N2CCCC(C(=O)N3CCN(C)CC3)C2)cc1 (stereo unspecified),-6.45%,–
CCOC(=O)C1=C(N)N2C(=O)C(C)SC2=C(C(=O)OCC)C1c1cc(OC)c(OC)c(OC)c1 (stereo unspecified),4.66%,–
CCCCOC(=O)CNc1nnc(SCC(=O)OCC)[nH]c1=O,–,10.3 µM (active)
Cc1oc2c(c1C(=O)N1CCOCC1)C(=O)c1ccccc1C2=O,–,2.59 µM (active)
COc1ccc2c(c1)SC(C)CC2=O (stereo unspecified),-1.56%,–
Cc1ccc(N=Nc2c(C)[nH]n(-c3ccccc3)c2=O)cc1,-17.8%,–
CSCC(=O)N1CCCC(C(=O)c2cc(F)ccc2F)C1 (stereo unspecified),-5%,–
COc1ccc(CCNC(=O)C(=O)NCC2OCCN2S(=O)(=O)c2ccc(F)cc2)cc1OC (stereo unspecified),-25%,–
COc1ccccc1C(=O)NC(CCSC)C(=O)N1CCN(C(C)=O)CC1 (stereo unspecified),-0.07%,–
O=S(=O)(Cc1ccc(Cl)cc1Cl)c1ccc(Cl)cc1,–,0.82 µM (active)
C[C@@H]1CC[C@]2(O[C@@H](CCO)C[C@H](O)[C@H]2O)O1,-8.7%,–
COc1cccc(-n2ccn(CC(=O)NCc3ccc(C)cc3)c(=O)c2=O)c1,-1.42%,–
Cc1ccn2c(=O)nc(SCC(=O)NCc3ccc(F)cc3)nc2c1,-2.41%,–
COc1ccc(CN2CC(C(=O)NCCc3ccc(Cl)cc3)CC2=O)cc1 (stereo unspecified),-17.7%,–
CCOC(=O)c1ccc(CS(=O)c2ccc(Cl)cc2)o1 (stereo unspecified),-18.3%,–
CCCn1c(NCc2ccc(N(CC)CC)cc2)nc2ccccc21,–,25.9 µM (active)
